In ChEMBL document CHEMBL3988442, “University of Dundee, Small-Polar-MMV Screening Library” (2021):
The campaign covered roughly 85,000 compounds. About 440 (0.52%) showed an effect of 50% or more. This excerpt belongs to a sample that is enriched for strong results.

Assay: In vitro enzyme assay to detect hydrolysis of chlorophenol red-beta-D-[…] directly proportional to the number of Toxoplasma stably expressing beta-galactosidase
Type: functional, organism-based, Toxoplasma gondii
Parameters: scale not given: in the data most compounds retested in dose-response had high values

Compound	Percent Effect (50 µM)	Percent Effect (10 µM)
CN(C)CCNC(=O)c1cc(-c2cnc(N3CCCC3)nc2)cn1C.O=C(O)C(F)(F)F		16.58%
O=C(c1cccc(N2CCNC2=O)c1)N1CCOCC1	-16.74%	
CCn1cc(N2Cc3nc(N)ncc3C2=O)cn1		10.4%
CCNC(=O)CNc1noc(C(C)(C)C)n1	-18.17%	
CCn1ccnc1C(C)N (stereo not drawn)	1.366%	
Cc1cn2c(n1)C(CNCC1=Cc3ccccc3OC1)CCC2 (stereo not drawn)		-4.432%
O=C(CN1CCCCC1)N1CCCCC1	1.789%	
O=C(NCc1cccc(Cl)c1)c1cnns1	-15.41%	
NC(=O)C[C@H](N)c1ccccc1	8.251%	
CC(C)n1cc(S(=O)(=O)N2CCCCC2)cn1		1.913%
CNc1nnc(SCc2ncc(C)o2)s1	-1.305%	
O=C(NCCCNCc1ccccc1)c1ccco1	-4.419%	
COC[C@@H]1CCC[C@@]12CN(Cc1ccc(C)s1)CCO2.O=C(O)C(F)(F)F		74.98%
Cc1cn2c(n1)C(CNCc1cnn3ccccc13)CCC2 (stereo not drawn)		-1.725%
COCCNS(=O)(=O)c1ccc(CN)cc1	-7.365%	
CCOc1ccc(Cl)cc1C(N)=O	-6.805%	
CC(C)n1cc(S(=O)(=O)N2CCCCCC2)cn1		51.25%
CC(Cn1ccnc1)NC(=O)NCc1ccc2c(c1)OCCO2 (stereo not drawn)		-19.42%
CC(C)c1cc(NC(=O)c2ccc([S+]([O-])C(C)C)cc2)[nH]n1 (stereo not drawn)		54.78%
COC(=O)c1cnc(O)cn1	0.4239%	
CC(NC(=O)NCCCN1CCCC1=O)c1nncn1C (stereo not drawn)		85.8%
CCC(C)(NCc1cc(F)ccc1F)C(N)=O (stereo not drawn)	-22.31%	
CCCc1nc(NCCCOC)c2c(n1)c(C)nn2CC		90.71%
Nc1ccn(-c2ccc(C(F)(F)F)cn2)n1	9.315%	

Compound	Percent Effect (50 µM)	Percent Effect (10 µM)
Cc1ccc(O)c(CN(CCCn2ccnc2)Cc2ccc(C)s2)c1.O=C(O)CC(O)(CC(=O)O)C(=O)O		4.169%
Cc1nc(N2CCN(C(=O)c3ccco3)CC2)c2c(n1)c(C)nn2C		56.5%
CCCc1nc(NCCc2ccccc2)c2c(n1)c(C)nn2CC		68.81%
COCC(=O)NCCc1cc(Cl)c2c(c1)OCCO2	-0.1362%	
NCc1ccc(-n2cc(Cl)cn2)cc1	-34.41%	
CC(C)(NC(=O)c1ccc(-c2ccc(F)cc2)s1)C(N)=O		16.31%
CN(C)C(=O)c1ccc2ncnc(N3CCCC3)c2c1	-3.186%	
CC(=O)c1csc(C(=O)N2CCCC2C(C)(C)O)c1 (stereo not drawn)	-8.417%	
CC(C)CC(C)(N)CO (stereo not drawn)	-4.909%	
CCC(=O)N1CCN(c2ncnc3cc4c(cc23)OCCO4)CC1		75.76%
CC[C@H](C)[C@H](N)C(=O)NCCc1noc(CO)n1	11.28%	
CN(C)C(=O)N1CC2(CCOCC2)c2cc(NS(=O)(=O)C3CC3)ccc21		-3.564%
NC(=O)CN1CCCN(C(=O)c2ccc(Br)o2)CC1	-5.913%	
CN(Cc1ccccc1)C1(C(=O)O)Cc2ccccc2C1		-0.5507%
NCC(=O)c1ccncc1	-6.113%	
CCCc1nc2c(c(C)c(C)n2Cc2ccncc2)c(N)c1CC		-0.599%
N#Cc1ccc(C(=O)NCCCc2csc(N)n2)cn1	3.81%	
CCN1C[C@H](NC(=O)c2cccn2C(C)C)[C@@H](OC)C1	-5.083%	
COCCC(=O)N(C)C(C)Cc1ncccc1C (stereo not drawn)	-3.603%	
Cc1cc(C)nc(NC(=O)NC2CCC(O)CC2)c1 (stereo not drawn)	31.49%	
O=C(O)C(F)(F)F.O=C1COC2(CCN(Cc3nccs3)CC2)CN1c1ccccc1		-19.73%
Cc1[nH]c2ccccc2c1-c1ccnc(N[C@@H](CO)C(C)C)n1		48.14%
CCC(C)CS(=O)(=O)Nc1ccc(F)c(C(N)=O)c1 (stereo not drawn)	12.83%	
Cc1csc(N2CCN(C(=O)c3ccc(C)s3)CC2)n1		-15.38%

Compound	Percent Effect (50 µM)	Percent Effect (10 µM)
NC(CC1CCCC1)c1ccc(Oc2ccccc2)cc1 (stereo not drawn)		55.94%
Cc1cccc(-n2nnnc2C(C)(C)N2CCCC2)c1	-9.882%	
Cc1ccc(OCCN2CCOCC2)cc1	-4.655%	
O=C(CCOc1cccc(F)c1)N1CCCC(n2cncn2)C1 (stereo not drawn)		-5.343%
CN(C)[C@H]1CCCCN(C(=O)Cn2cc(Cl)cn2)C1	95.45%	
COc1ccc(N2Cc3nc(N)ncc3C2=O)cc1		9.612%
NCc1ccc(CN2CCCC2=O)cc1	-14.5%	
CN(CCC#N)C(CCO)c1ccccc1 (stereo not drawn)	25.8%	
NC1CCN(c2ccc(C(F)(F)F)cn2)CC1	7.702%	
O=C(CN1CCN(CCO)CC1)Nc1ccc(Br)cn1	2.183%	
N#Cc1cccnc1NCC1COc2ccccc2O1 (stereo not drawn)	-5.408%	
COc1ccccc1C(=O)N1CCN(C2CC2)C(=O)C1	-3.275%	
Cc1nc(CC(=O)NCCN2CCNC2=O)c(C)s1	-2.42%	
Cc1ccccc1CNC(=O)N(C)Cc1nnc[nH]1	-3.326%	
CCn1nc(C)c2nc(C(C)C)nc(NCc3ccccn3)c21		23.92%
Cc1ccc2c(c1)C(=O)CCCS2(=O)=O	-6.954%	
Cc1cccc(C)c1OCC(=O)N1CCOCC1c1ncon1 (stereo not drawn)		56.8%
COc1ccccc1-c1ccccc1CC1(C(=O)O)CCNCC1		8.204%
C[C@@H]1CNC[C@H]1c1nc(-c2ccncc2)no1	1.432%	
CCNC(=O)CN1CCN(Cc2cccnc2N)CC1	3.908%	
COc1ccccc1SC(C)C(=O)N1CCNC1=O (stereo not drawn)	15.55%	
CC(C)(C)c1cc(NC(=O)CN2CCC(O)CC2)on1	-5.429%	
Cc1ncc(CN2CCOC(c3ccc(-c4cc[nH]n4)cn3)C2)s1 (stereo not drawn)		-16.2%
Cc1nnc(SCC(=O)C(C)(C)C)[nH]1	12.7%	

Compound	Percent Effect (50 µM)	Percent Effect (10 µM)
CN(C)S(=O)(=O)N1CCCC1c1ccsc1 (stereo not drawn)	2.745%	
O=C(NCC1CCOC1)c1ccoc1C(F)(F)F (stereo not drawn)	-4.875%	
COc1ccc(C2CCCN2c2nnc(C)s2)c(OC)c1 (stereo not drawn)		0.194%
CCN1C[C@H](NC(=O)c2ccc(Cl)s2)[C@@H](OC)C1	2.981%	
CNC(=O)NC(=O)CCN1CCCC(C)C1 (stereo not drawn)	60.28%	
N[C@@H]1CCC[C@@H](Oc2ccc(F)cc2Oc2ccccc2)[C@@H]1O		2e-14%
CCNc1nc(-c2cccnc2)c(-c2ccnc(NS(C)(=O)=O)n2)s1		-26.67%
Cc1nc(CC(=O)N[C@H]2CC[C@H]2N)cs1	7.419%	
COCC(=O)N1CCCCCC1C1CCNCC1 (stereo not drawn)	-2.687%	
CCCn1c(N2CCCCC2)nc2c(C)nn(C)c2c1=O		85.32%
CCOCCCNc1cc(C)nn2cnnc12		66.33%
N#CCCCn1ccccc1=O	-0.4771%	
COCCN(CC(=O)N(C)C)c1ncccn1	1.212%	
NCC1(NS(=O)(=O)c2cccc3nonc23)CCCC1	-3.738%	
CC(C)C(NC(=O)c1ccco1)C(=O)N1CCOCC1 (stereo not drawn)	-3.141%	
Cc1c(C(=O)N2CCC(C(O)c3ccc(Cl)cc3)CC2)cnn1C (stereo not drawn)		-2.382%
CCNC(=O)CNc1nccc(OC)n1	5.07%	
CN(Cc1cnccn1)C(=O)c1ccc(CSc2nnc[nH]2)o1		-8.183%
CCS(=O)(=O)N(C)CC(=O)Nc1cc(C)on1	-10.63%	
CSc1ccccc1C(=O)NCCSc1nnnn1C	-10.69%	
COCCNC(=O)CCC1CCN(CCCSC)CC1	11.51%	
O=C(c1ccc(-c2ccc(O)nc2)s1)N1CCCCC1		53%
CNC(=O)N1CCCCCC1c1ccncc1 (stereo not drawn)	14.5%	
CCN1CCCC1CNC(=O)c1cccc(OC)c1 (stereo not drawn)	4.98%	

Compound	Percent Effect (50 µM)	Percent Effect (10 µM)
Oc1cc(C2CCCN(Cc3cccs3)C2)nc(-c2ccccn2)n1 (stereo not drawn)		33.79%
CCNc1nc(-c2cccnc2)c(-c2ccnc(NCCO)n2)s1		32.17%
Cc1cc(NCCO)nc(N2CCC(Cc3ccccc3)CC2)c1C#N.O=C(O)C(=O)O		62.98%
Cc1nn(C)c2c(N3CCN(C(=O)c4ccccc4)CC3)ncnc12		-3.825%
CCCN(CCOC)CC(=O)N(C)C	8.072%	
CCC(C)C(=O)NCCCn1nc(C)cc1C (stereo not drawn)		6.68%
O=C(CCNC(=O)c1ccoc1)NCc1ccccc1F		-6.438%
O=C(CN1CCCC1c1noc(C2CC2)n1)NCCc1ccsc1 (stereo not drawn)		19.94%
Cc1n[nH]c(SCCNC(=O)CC2C=CS(=O)(=O)C2)n1 (stereo not drawn)	9.381%	
O=C(Nc1nccs1)c1csc(NC2CCCC2)n1		94.63%
CC(C)CCC(=O)N1CCN(c2ncnc3nc(N)ccc23)CC1		1.58%
Cc1ccc(CNC(=O)c2cc(NC(=O)C3CC3)n(C)n2)o1		2.088%
CN(CC1CCOCC1)C(=O)c1ccc(CN)cc1	0.3864%	
NCCOc1cccc(C(F)(F)F)n1	-9.845%	
CCn1nc(C)c2nc(C(C)C)nc(NCCOC)c21		21.04%
Cc1nc(CNC(=O)N(C)Cc2ccncc2)cs1	-10.17%	
CC(C)(CO)NCC(O)c1cccc(F)c1 (stereo not drawn)	95.56%	
N[C@@H]1CCC[C@@H](Oc2ccc(F)cc2Oc2cccc(F)c2)[C@@H]1O		2.748%
CCn1c(NCc2ccccn2)nc2c(C)nn(C)c2c1=O		61.62%
CCC1=NC(SCC(=O)c2ccccc2)c2cc(CC)sc2N1 (stereo not drawn)		88.55%
CC(=O)c1cccc(NS(=O)(=O)c2cc(C)c(C(=O)O)s2)c1		-0.4058%
CN1CCN(C)C2(CCN(C(=O)C(C)(C)O)CC2)C1	7.866%	
